The values that follow come from PubChem BioAssay AID2690 (NMMLSC, 2010).

Among all 330,000 compounds or so, about 590 (0.18%) were called active. Only a selection was taken, and actives are over-represented in it overall. Unmarked numbers belong to inactive results.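 How the source made its calls: active means superoxide response under a set limit, about three screen SD below normal (cut at about 65% in these data); inactive means the rest.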

A short description of this assay: reduction of superoxide in aged yeast, primary screen, HTS (AID 2690).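 Further: yeast aged for seven days with compound at 30 °C before DHE staining; 100% = average MFI of all compound-treated wells on the plate with controls excluded.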 The following applies: S. cerevisiae aged cells, superoxide DHE fluorescence; at 10 µM; active compounds read low.
Consider `Cc1cc(NS(=O)(=O)c2ccc(NC(=O)c3cccc(OC(F)F)c3)cc2)nc(C)n1`, for which the superoxide response (% of plate mean) was 103%.
The result for `CCc1cc(-c2n[nH]c(=S)n2CC(C)C)cs1` reads 87.8%.
Consider `Cc1c2cn[nH]c(=O)c2c(C)n1Cc1ccc(F)cc1`, for which the superoxide response (% of plate mean) was 86.5%.
The result for `Cc1cccc(OCC(=O)OCC(=O)Nc2ccc(Cl)cn2)c1` reads 99.9%; that for `COc1ccc([N+](=O)[O-])cc1-c1nc2ccccc2nc1-c1ccccc1`, 99.1%; that for `NS(=O)(=O)c1ccc(CCNC(=O)CN2C(=O)c3ccccc3S2(=O)=O)cc1`, 111%.
The result for `CC[C@]12c3[nH]c4cc(CCC(=O)N(C)C)ccc4c3CCN1C(=O)[C@@H](CC(=O)NCC13CC4CC(CC(C4)C1)C3)C[C@@H]2C(=O)N1CCN(C(=O)C2CC2)CC1` reads 120%; that for `CN1CCN(CC(=O)C23CC4CC(CC(C4)C2)C3)CC1`, 101%.
The result for `CCOc1c(N2CCCCC2)c(=O)c1=O` reads 105%.
Turning to `Cc1ccc(-c2cc(C(=O)NC3CCN(Cc4ccccc4)CC3)c3ccccc3n2)cc1`, the superoxide response (% of plate mean) is 107%.
With `COc1ccc(-c2nc(CS(=O)CC(=O)N3CCc4ccccc4C3)c(C)o2)cc1` (centres undefined) the figure was 92.3%.
With `COc1ccc(CNC(=O)Cc2ccc(-c3ccccc3)cc2)cc1OC` the figure was 98.2%; with `COc1ccc(C(=O)Nc2ccc(C3(C#N)CCCC3)cc2)cc1OC`, 87.6%; with `O=C(Nc1ccc(Cl)c(Cl)c1)c1ccccc1NC(=O)C1CC=CCC1C(=O)O` (centres undefined), 128%.
Turning to `Cc1cc2oc(=O)cc(-c3ccccc3)c2c(C)c1-c1ccc(OC(F)(F)F)cc1`, the superoxide response (% of plate mean) is 94.1%.
With `Cc1ccc(S(=O)(=O)NCCC(=O)NC2CCN(Cc3ccccc3)CC2)cc1` the figure was 93%; with `Cc1cc(C)cc(NC(=O)COC(=O)c2cc(C)oc2C)c1`, 95.1%.
The result for `CCCCCCn1cc(C(=O)O)c(=O)c2cc(F)c(N3CCCCC3)cc21` reads 91.2%; that for `Cc1cc(=O)n(C)c(=O)n1CCCNc1ccccc1`, 84.6%.
The result for `Cc1ccc2cccc(S(=O)(=O)N3CCN(c4ccccc4F)CC3)c2n1` reads 61.4% (active); that for `COc1cc(NS(=O)(=O)c2ccc(NC(=O)CN3C(=O)c4ccccc4C3=O)cc2)ncn1`, 87.5%.
For the molecule `CSCCC(NS(=O)(=O)c1ccccc1F)C(=O)N1CC=C(c2ccccc2)CC1` (centres undefined), the superoxide response (% of plate mean) was 105%.
The result for `Cc1ccc(C23CC4CC(CC(C(=O)NCC(=O)O)(C4)C2)C3)cc1` reads 62.1% (active).
The result for `COc1ccc(OC)c(NC(=O)Cc2cccs2)c1` reads 102%.
With `CCCCOC(=O)Nc1sc2nc(C)cc(C)c2c1-n1cccc1` the figure was 113%; with `Cc1ccc(N2CCN(S(=O)(=O)c3ccc(F)cc3)CC2)c(C)c1`, 106%; with `O=C(NC1CCCC1)C1CC(=O)N(c2ccc(F)cc2)C1` (centres undefined), 96.9%.
Turning to `OC(c1nc2ccccc2[nH]1)C(O)C(O)C(O)c1nc2ccccc2[nH]1` (centres undefined), the superoxide response (% of plate mean) was 59.9% (active).
With `CNC(=O)c1cc2c(ccc3ccccc32)oc1=N` the figure was 90%; with `CCc1ccccc1NC(=O)CN(C)C(=O)c1cc(C2CC2)nn1-c1ccccc1`, 117%.
The result for `Cc1ccsc1C(=O)OCC(=O)NCCc1ccccc1` reads 92.1%; that for `O=C(Oc1c(-c2ccco2)oc2ccccc2c1=O)c1cccnc1`, 104%.
Regarding `CCC1(CC)C(=O)C2=C3C1[C@H](C(=O)OC)C=C(C(=O)OC)C[C@H]3[C@H]1C(=O)N(Cc3ccccc3)C(=O)[C@H]1[C@H]2C` (some centres undefined), the superoxide response (% of plate mean) is 107%.
In the case of `COc1ccccc1C(=O)N1CCNC(=O)C1CC(=O)Nc1ccc(Cl)cc1` (centres undefined), the superoxide response (% of plate mean) is 103%.
The result for `Cc1cccc(CN2CCC(CNC(=O)Nc3ccc(F)c(Cl)c3)CC2)c1` reads 92.6%; that for `COC(=O)c1ccc(OCC(=O)NC(C)(C)C)cc1`, 102%; that for `CCCC(NC(=O)c1ccco1)c1nc2ccccc2[nH]1` (centres undefined), 103%.
With `Cc1nc([N+](=O)[O-])cn1CC(=O)Nc1ccc(Cl)cc1`, the superoxide response (% of plate mean) was 104%.
The result for `O=C(NC(=S)Nc1ccccc1N1CCCCC1)c1ccc(F)cc1` reads 98.2%.
`Cc1ccc(NC(=O)CN2CCC3(O)CCCCC3C2c2ccc3c(c2)OCO3)c(C)c1` (centres undefined): the superoxide response (% of plate mean) was 95%.
The result for `CC(C)(C)NC(=O)c1cccc(NC(=O)Cc2ccc(Br)cc2)c1` reads 91.5%; that for `CN(C)c1ccc(/C=N\S(=O)(=O)c2ccccc2)cc1`, 64.7% (active).
With `O=[N+]([O-])/C(N=Nc1ccccc1)=N\Nc1ccccc1` the figure was 102%.
With `C/C(N)=C(/C#N)C(=O)COC(=O)C1=NN(c2ccccc2)C(=O)CC1` the figure was 82.1%; with `CC1CC(C)CN(C(=O)CSc2ccsc2[N+](=O)[O-])C1` (centres undefined), 155%.
With `O=C(CSc1nnnn1C1CCCC1)Nc1ccc2c(c1)OCCO2`, the superoxide response (% of plate mean) is 98.8%.
With `NC(=O)Cc1ccc2c(c1)[nH]c1ccccc12` the figure was 40.8% (active).
With `COCCN(C(=O)CCC(=O)Nc1nccs1)C(C(=O)NC(C)(C)C)c1ccc(Cl)cc1` (centres undefined) the figure was 87.1%.
The result for `COc1ccc(C(C)C)cc1S(=O)(=O)Nc1ncn[nH]1` reads 87.8%; that for `COc1cc(C(=O)NCc2ccc(-n3cccc3)cc2)cc(OC)c1OC`, 99.9%; that for `Cc1ccccc1NC(=O)NCC1CCN(Cc2cccc(Cl)c2)CC1`, 36.3% (active).
For `Cc1cc(NC(=O)CN2C(=O)NC(CCc3ccccc3)C2=O)no1` (centres undefined), the superoxide response (% of plate mean) is 82.4%.
For `O=C(OC1CCCCC1=O)c1cccc(S(=O)(=O)NCc2ccccc2)c1` (centres undefined), the superoxide response (% of plate mean) is 91.2%.
With `C/C(CC(=O)NC(C)c1ccccc1)=N\NC(N)=S` (centres undefined) the figure was 105%.
The result for `O=C(Nc1ccc(Br)cn1)c1ccc([N+](=O)[O-])o1` reads 118%; that for `COc1ccc(NS(=O)(=O)c2ccc(O)c(C(=O)OCC(=O)NC3CCCCC3)c2)cc1`, 93.5%.
The result for `CCC(=O)N(C)C(c1ccccc1Cl)c1nnnn1-c1c(C)cccc1C` (centres undefined) reads 107%.
With `COc1ccc(-c2nonc2NC(=O)c2oc3ccc(F)cc3c2C)cc1OC`, the superoxide response (% of plate mean) was 80.1%.
The result for `COc1ccc(-n2nnnc2-c2nc3ccccc3s2)cc1` reads 88.6%; that for `Clc1ccc2nc(CSc3ccccc3)cn2c1`, 99.1%; that for `O=C(NC1CCN(Cc2ccccc2)CC1)c1ccc(Oc2cc(Cl)cc(Cl)c2)o1`, 87.6%.
With `O=S(=O)(NCCCCCCNS(=O)(=O)c1c(F)cccc1F)c1ccc2c(c1)OCCO2` the figure was 104%; with `Cc1ccc2c(cnn2C(=O)CCC(=O)NC2CCCC2)c1`, 96.7%; with `O=C1CCCCC1C(=O)c1ccccc1` (centres undefined), 88.5%.
With `Cc1c(NC(=O)c2cc(-c3ccc(Br)cc3)on2)c(=O)n(-c2ccccc2)n1C` the figure was 98.6%.
`O=C(COC(=O)CCCNC(=O)c1ccc(Cl)cc1)Nc1cc(Cl)ccc1Cl`: the superoxide response (% of plate mean) is 98.1%.
The result for `CC1(C)CC(=O)C=C(c2cccc3c2Oc2ccccc2S3)C1` reads 109%; that for `O=C(Nc1c(Cl)cccc1Cl)C1CCC1`, 111%.
As to `Cc1cc(CNC(=O)C2CCC(=O)N(CCc3ccc(Cl)cc3)C2)no1` (centres undefined), the superoxide response (% of plate mean) is 101%.
For `C/C(=N\NS(=O)(=O)c1ccccc1)c1c(O)cc(C)oc1=O`, the superoxide response (% of plate mean) was 102%.
With `CC(C)Oc1ccc(C(=O)Nc2cc(=O)n(C)c(=O)n2C)cc1` the figure was 99.9%; with `CN(C)c1ccc(/C=N/NC(=O)C(O)c2ccc(Br)cc2)cc1` (centres undefined), 110%.
For `CCNC(=S)Nc1cccc(Cl)c1C`, the superoxide response (% of plate mean) is 97.2%.
With `CCc1ccccc1NC(=O)NCCN1CCCCC1` the figure was 92.8%.
With `Cc1cc2ncn(CCCCOc3ccccc3)c2cc1C` the figure was 80.1%; with `Cc1ccc(C(=O)OCC(=O)NC(=O)Cc2ccccc2)c(O)c1`, 110%; with `COc1ccc(C2=NN(c3nc4ccccc4s3)C(=O)C2)cc1`, 51% (active).
With `COc1ccccc1C(=O)Nc1ccnn1C1CCN(Cc2cnn(C)c2)CC1` the figure was 92%; with `CCn1nccc1C(=O)Nc1ccc(S(=O)(=O)NC23CC4CC(CC(C4)C2)C3)cc1`, 114%; with `CCC(C(=O)OCC(=O)Nc1c(Cl)cc(Cl)cc1Cl)c1ccccc1` (centres undefined), 101%.
Turning to `C=CCNC(=S)/N=c1/ccccn1Cc1ccccc1`, the superoxide response (% of plate mean) is 102%.
With `NC(=O)CSc1c[nH]c2ccccc12` the figure was 97.2%.
Regarding `CCOC(=O)C1=CN(Cc2ccc(Br)cc2)S(=O)(=O)N(C)C1C` (centres undefined), the superoxide response (% of plate mean) is 105%.
With `O=C1NC(=Nc2ccc(Cl)cc2)SC1Cc1cccc(Cl)c1Cl` (centres undefined) the figure was 121%; with `O=C(Nc1ccccc1N1CCCC1)c1ccc2ccccc2c1`, 59% (active); with `Cc1c(NC(=O)CSCc2ccccc2)cccc1C(=O)O`, 116%.
On to `O=C(Nc1ccncc1)c1ccc([N+](=O)[O-])cc1Cl`, for which the superoxide response (% of plate mean) is 103%.
For the molecule `O=[N+]([O-])c1cc(S(=O)(=O)Nc2cccc(Cl)c2)ccc1N=Nc1c(O)[nH]c2ccccc12`, the superoxide response (% of plate mean) is 91.3%.
As to `CCN(CC)S(=O)(=O)c1cc([N+](=O)[O-])ccc1NNC(=O)Nc1ccccc1`, the superoxide response (% of plate mean) was 101%.
The result for `C/C(=N\NS(=O)(=O)c1cccc([N+](=O)[O-])c1)c1cc2ccccc2o1` reads 107%.
The result for `Cc1nn(CC(=O)Nc2ccc(F)cc2)c(=O)c2ccccc12` reads 98.5%; that for `CCOC(=O)NNC(=O)c1ccc(Cl)cc1`, 96.8%; that for `CC(=O)c1ccc(N2CCN(S(=O)(=O)c3ccc4c(c3)CC(=O)N4C)CC2)cc1`, 97.6%.
With `Cc1ccc(-c2noc(CNC(=O)c3ccoc3C)n2)cc1` the figure was 85%.
